In publication PMC11062922 (Nature Chemical Biology, 2023) one finds potency estimated from few doses, EC50 and Kd data, which are given here for 21 molecules.

Read-outs that look alike come from different tables or passages of the source.

For test [1], the system named is CDK1. The arrangement: species or system human, MV4-11 + K-562 + COLO205 + SK-N-BE2 + OVCAR-8. The settings on record: read-out: apparent Kd; compound concentrations: 100 nM and 1000 nM (sheet 'Samples'), CATDS: 4.2052312432732299E-3; n = 1.
Test [2] relates to MAPK7. The arrangement: species or system human, MV4-11 + K-562 + COLO205 + SK-N-BE2 + OVCAR-8. The conditions noted are these: read-out: apparent Kd; compound concentrations: 100 nM and 1000 nM (sheet 'Samples'), CATDS: 3.9838262564481702E-3; n = 1.
Test [3] concerns TESK1. The arrangement: species or system human, MV4-11 + K-562 + COLO205 + SK-N-BE2 + OVCAR-8. The settings on record: read-out: apparent Kd; compound concentrations: 100 nM and 1000 nM (sheet 'Samples'), CATDS: 1.6628532352141699E-2; n = 1.
In test [4] the test system is TUBB6. The arrangement: species or system human, MV4-11 + K-562 + COLO205 + SK-N-BE2 + OVCAR-8. The conditions noted are these: read-out: apparent Kd; compound concentrations: 100 nM and 1000 nM (sheet 'Samples'), CATDS: 3.8955620012379099E-3; n = 1.
Test [5] concerns CSNK2B. The conditions noted are these: compound concentrations:3nM, 10nM, 30nM, 100nM, 300nM, 1000nM, 3000nM, 30000nM,R2:0.92635600361285697,slope:3.98443256783656,EC50 Standard Error, by the legend:Standard error of the EC50 estimation as provided by the drc package.
The subject of test [6] is EIF3J. The settings on record: compound concentrations:3nM, 10nM, 30nM, 100nM, 300nM, 1000nM, 3000nM, 30000nM,R2:0.88928942104591402,slope:1.5975809400026999,EC50 Standard Error, by the legend:Standard error of the EC50 estimation as provided by the drc package.
The test system of test [7] is IRAK3. The settings on record: compound concentrations:3nM, 10nM, 30nM, 100nM, 300nM, 1000nM, 3000nM, 30000nM,R2:0.92660925835613905,slope:0.92534849669637798,EC50 Standard Error, by the legend:Standard error of the EC50 estimation as provided by the drc package.
Test [8] deals with NQO2. The settings on record: compound concentrations:3nM, 10nM, 30nM, 100nM, 300nM, 1000nM, 3000nM, 30000nM,R2:0.94793507341518402,slope:1.3847657393086299,EC50 Standard Error, by the legend:Standard error of the EC50 estimation as provided by the drc package.
The subject of test [9] is EIF2AK1. The arrangement: species or system human, MV4-11 + K-562 + COLO205 + SK-N-BE2 + OVCAR-8. The conditions noted are these: read-out: apparent Kd, n = 1.
The subject of test [10] is MTHFD1. Further details: species or system human, MV4-11 + K-562 + COLO205 + SK-N-BE2 + OVCAR-8. The conditions noted are these: read-out: apparent Kd, compound concentrations: 100 nM and 1000 nM (sheet 'Samples'), n = 1.
The subject of test [11] is IARS. The arrangement: species or system human, MV4-11 + K-562 + COLO205 + SK-N-BE2 + OVCAR-8. The conditions noted are these: read-out: apparent Kd, compound concentrations: 100 nM and 1000 nM (sheet 'Samples'), n = 1.
The subject of test [12] is ADK. Further details: species or system human, MV4-11 + K-562 + COLO205 + SK-N-BE2 + OVCAR-8. The settings on record: read-out: apparent Kd, compound concentrations: 100 nM and 1000 nM (sheet 'Samples'), n = 1.
In test [13] the test system is NNT. Further details: species or system human, MV4-11 + K-562 + COLO205 + SK-N-BE2 + OVCAR-8. The conditions noted are these: read-out: apparent Kd, compound concentrations: 100 nM and 1000 nM (sheet 'Samples'), n = 1.
Test [14] deals with MCM5. Further details: species or system human, MV4-11 + K-562 + COLO205 + SK-N-BE2 + OVCAR-8. The settings on record: read-out: apparent Kd, compound concentrations: 100 nM and 1000 nM (sheet 'Samples'), n = 1.
The subject of test [15] is CDC42. The arrangement: species or system human, MV4-11 + K-562 + COLO205 + SK-N-BE2 + OVCAR-8. The conditions noted are these: read-out: apparent Kd, n = 1.
In test [16] the test system is GALK1. The arrangement: species or system human, MV4-11 + K-562 + COLO205 + SK-N-BE2 + OVCAR-8. The settings on record: read-out: apparent Kd, compound concentrations: 100 nM and 1000 nM (sheet 'Samples'), n = 1.
Test [17] concerns RAB5C. Further details: species or system human, MV4-11 + K-562 + COLO205 + SK-N-BE2 + OVCAR-8. The settings on record: read-out: apparent Kd, n = 1.
Test [18] deals with NME2;NME2P1. Further details: species or system human, MV4-11 + K-562 + COLO205 + SK-N-BE2 + OVCAR-8. The conditions noted are these: read-out: apparent Kd, n = 1.
For test [19], the system named is PRKACG. Further details: species or system human, MV4-11 + K-562 + COLO205 + SK-N-BE2 + OVCAR-8. The conditions noted are these: read-out: apparent Kd, compound concentrations: 100 nM and 1000 nM (sheet 'Samples'), n = 1.
In test [20] the test system is PKM. The arrangement: species or system human, MV4-11 + K-562 + COLO205 + SK-N-BE2 + OVCAR-8. The settings on record: read-out: apparent Kd, n = 1.
Where [21] appears, read: compound concentrations:100 nM and 1000 nM (sheet 'Samples').

`Cn1ncc2c(N)ncnc21` [SKF-18267]: the potency estimated from few doses in test [1] was 1180 nM; in [2], 1350 nM; in test [3], 136 nM; in test [4], 1430 nM.
For Entospletinib, the EC50 in test [5] is 941 nM; in [6] it was 1610 nM; in test [7], 4710 nM; in test [8], 295 nM. Also, the Kd in test [5] (read-out: apparent Kd) is 941 nM; in test [6] (read-out: apparent Kd), 1610 nM; in test [7] (read-out: apparent Kd), 2030 nM; in [8] (read-out: apparent Kd), 131 nM.
With `CCn1c(-c2nonc2N)nc2c(C#CC(C)(C)O)nc(O[C@@H](CN)c3ccccc3)cc21.O=C(O)C(F)(F)F` [GSK1007102B], the potency estimated from few doses in [9] (setting [21]) is 996 nM.
Turning to `CCN(CC)Cc1ccc(Nc2nccc(-c3cnn4ncccc34)n2)cc1` [GW780056X], in test [10] (CATDS: 2.2377842490129501E-2), the potency estimated from few doses is 921 nM.
As for `O=C(O)C(F)(F)F.O=c1[nH]ccc2nc(N[C@@H]3CCNC3)nc(Nc3ccc4c(c3)S(=O)(=O)CC4)c12` [GSK2181306A], the potency estimated from few doses in test [11] (CATDS: 8.0761213761314007E-3) is 1860 nM.
On to `O=C1N=C(NCc2c(Cl)cccc2Cl)S/C1=C\c1ccc2ncccc2c1` [RO4600445-000], for which the potency estimated from few doses in test [12] (CATDS: 0.24369856841726101) is 1350 nM.
In the case of `COc1ccc(-c2cc3c(N)ncnc3o2)cc1` [GW642138X], the potency estimated from few doses in test [13] (CATDS: 0.135417913174183) was 1070 nM.
For `COc1cc(Nc2nccc(-c3cnn4ncccc34)n2)cc(OC)c1` [GW801372X], the potency estimated from few doses in test [14] (CATDS: 1.9115246172466901E-2) was 1390 nM.
For the molecule `Cl.Cl.NC(CNC(=O)c1cc(Br)c(-c2ccnc3[nH]ccc23)s1)c1ccccc1.NC(CNC(=O)c1cc(Br)c(-c2ccnc3[nH]ccc23)s1)c1ccccc1` (stereo not drawn) [GSK1322949A], the potency estimated from few doses in [15] (compound concentrations: 100 nM and 1000 nM (sheet 'Samples'), CATDS: 2.9749426965709602E-2) is 1240 nM; in test [16] (CATDS: 2.6759379349231501E-2) it was 1600 nM; in [14] (CATDS: 2.5853375360702799E-2), 1760 nM; in [10] (CATDS: 2.96394051410106E-2), 1250 nM; in [17] (compound concentrations: 100 nM and 1000 nM (sheet 'Samples'), CATDS: 2.6344655895194399E-2), 1670 nM.
Take `Cc1cccc(Nc2nc(N[C@H]3CCNC3)ncc2C(N)=O)c1.Cl` [GSK2197149A]: in test [18] (setting [21]), the potency estimated from few doses is 1460 nM.
Consider `CCn1c(-c2cccnc2O)nc2cnccc21` [SB-736715], for which the potency estimated from few doses in test [9] (compound concentrations: 100 nM and 1000 nM (sheet 'Samples'), CATDS: 1.2624621535744099E-2) was 1920 nM.
`Cc1ccccc1-n1ncc(C(=O)c2ccccc2)c1N` [RO1151248-000]: the potency estimated from few doses in test [19] (CATDS: 2.9121921896178699E-2) is 613 nM.
As to `CS(=O)(=O)Nc1cccc(-c2ccc3c(NC(=O)C4CC4)n[nH]c3c2)c1` [SB-742864], the potency estimated from few doses in test [16] (CATDS: 0.105390971488214) is 1820 nM; in test [18] (compound concentrations: 100 nM and 1000 nM (sheet 'Samples'), CATDS: 0.103585369709675) it was 1910 nM.
For the molecule `COc1cc(Nc2nccc(N3CCC(NC(=O)c4cccc(NC(C)=O)c4)C3)n2)cc(OC)c1OC` (stereo not drawn) [GSK1379754A], the potency estimated from few doses in test [20] (compound concentrations: 100 nM and 1000 nM (sheet 'Samples'), CATDS: 8.1586836054847095E-2) is 1900 nM.
`CC(C)Nc1cc(-c2ccc3c(N)n[nH]c3c2)nc(N)n1` [GSK2221681A]: in [15] (setting [21]), the potency estimated from few doses was 1530 nM.
Turning to `O=C1N=C(NCc2cccs2)O/C1=C\c1ccc2ncccc2c1` [RO4624208-000], in test [12] (CATDS: 4.98118638137824E-2), the potency estimated from few doses was 1390 nM.
With `NS(=O)(=O)c1ccc(N/N=C2\C(=O)Nc3ccc4ncccc4c32)cc1` [GW305178X], the potency estimated from few doses in [19] (CATDS: 4.9106390332169098E-2) is 1030 nM.
On to `COc1ccc(Nc2nccc(NCCNC(=O)Nc3cc(C)ccc3C)n2)cc1` [GSK1379899A], for which the potency estimated from few doses in test [11] (CATDS: 4.14736343029877E-2) is 1920 nM.
As to `Cl.Nc1nc(-c2ccc3c(c2)C(=Cc2cc(Br)c(O)c(Br)c2)C(=O)N3)cs1` [GW407323A], the potency estimated from few doses in [13] (CATDS: 3.26521392467971E-2) is 987 nM.
As for `Cl.Cl.NCC(NCc1ccc(-c2ccnc3[nH]ccc23)s1)c1ccccc1.NCC(NCc1ccc(-c2ccnc3[nH]ccc23)s1)c1ccccc1` (stereo not drawn) [GSK1321565A], the potency estimated from few doses in test [20] (setting [21]) is 2050 nM.
`Nc1nc(-c2ccc3c(N)n[nH]c3c2)cc(N2CCCC(NC(=O)c3ccccc3)C2)n1` (stereo not drawn) [GSK2286775B]: the potency estimated from few doses in test [17] (setting [21]) was 1520 nM.
